# According to PubChem BioAssay (Tox21):
# Results filed as inconclusive are left out. Where a call stands in place of a potency, no number is given. A number with no mark means an inactive call. Activity calls are given as the source filed them. The call rests on the fitted dose curve; in most records, active means well fitted curve in the direction sought with a large enough effect in the repeat runs; inconclusive means weak or mixed curves; inactive means no such curve, though single readings can be large; an effect the other way counts as inactive or inconclusive.
# What was measured:
# [1] = biological target: Cytochrome P450 1A2 (Homo sapiens) (UniProt P05177); assay: Cytochrome P450 Family 1 Subfamily A Member 2 (CYP1A2) small molecule antagonists: luciferase reporter qHTS assay (AID 1671199); details: P450-Glo CYP1A2 enzyme, luciferin luminescence, 1 h; series mostly up to 115 µM
# Cytochrome P450 1A2 (Homo sapiens), sequence (P05177 whole entry, looked up): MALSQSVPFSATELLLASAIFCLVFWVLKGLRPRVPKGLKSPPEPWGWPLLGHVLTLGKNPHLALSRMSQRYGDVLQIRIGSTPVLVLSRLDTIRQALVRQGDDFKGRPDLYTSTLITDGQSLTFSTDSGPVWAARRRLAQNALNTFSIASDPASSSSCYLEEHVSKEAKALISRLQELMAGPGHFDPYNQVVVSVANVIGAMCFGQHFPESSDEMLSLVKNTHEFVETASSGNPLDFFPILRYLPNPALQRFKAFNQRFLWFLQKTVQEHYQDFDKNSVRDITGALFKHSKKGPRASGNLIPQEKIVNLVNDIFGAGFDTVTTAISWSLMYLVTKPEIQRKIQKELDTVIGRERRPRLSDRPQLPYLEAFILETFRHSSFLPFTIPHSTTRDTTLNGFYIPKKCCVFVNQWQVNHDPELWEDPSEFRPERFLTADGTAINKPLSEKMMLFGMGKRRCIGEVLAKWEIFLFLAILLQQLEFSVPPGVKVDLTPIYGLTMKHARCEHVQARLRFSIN
# In short: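 P450-Glo CYP1A2, 1536-well qHTS: enzyme/proluciferin substrate + cpd (DMSO), 10 min RT; NADPH regen, 1 h RT; detection reagent, 20 min; luminescence, RLU.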
# [2] = biological target: Cytochrome P450 3A4 (Homo sapiens) (UniProt P08684); assay: Cytochrome P450 Family 3 Subfamily A Member 4 (CYP3A4) small molecule antagonists: luciferase reporter qHTS assay (AID 1671201); details: P450-Glo CYP3A4 enzyme, luciferin luminescence, 1 h; series mostly up to 115 µM
# Cytochrome P450 3A4 (Homo sapiens), sequence (P08684 whole entry, looked up): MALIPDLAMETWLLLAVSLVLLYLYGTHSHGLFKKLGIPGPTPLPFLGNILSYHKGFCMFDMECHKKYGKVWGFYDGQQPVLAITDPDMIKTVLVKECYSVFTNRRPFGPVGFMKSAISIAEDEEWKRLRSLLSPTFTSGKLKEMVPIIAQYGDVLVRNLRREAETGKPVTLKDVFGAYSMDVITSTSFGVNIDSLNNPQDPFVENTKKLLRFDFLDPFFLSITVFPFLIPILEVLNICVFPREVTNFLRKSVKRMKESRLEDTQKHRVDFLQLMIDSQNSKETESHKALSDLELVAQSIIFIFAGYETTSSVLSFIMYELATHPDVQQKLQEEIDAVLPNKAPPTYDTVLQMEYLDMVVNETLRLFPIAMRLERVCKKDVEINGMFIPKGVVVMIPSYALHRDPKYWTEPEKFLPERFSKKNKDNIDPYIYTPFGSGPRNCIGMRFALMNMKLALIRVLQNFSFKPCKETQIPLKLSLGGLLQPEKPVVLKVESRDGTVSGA
# In short: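 Setup: enzyme-substrate mix, compound pin transfer, 10 min RT. Reaction: NADPH regeneration solution, 1 h RT. Readout: detection reagent stops turnover, luminescence measured after 20 min, expressed in relative luminescence units.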
# [3] = biological target: Voltage-gated inwardly rectifying potassium channel KCNH2 (Homo sapiens) (UniProt Q12809); assay: Human Ether-a-go-go-Related Gene (hERG) channel small molecule antagonists: fluorescence cell-based qHTS assay (AID 1671200); details: hERG-U2OS cells, FluxOR thallium flux fluorescence; series mostly up to 76.8 µM;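 on activity change, negative = inhibition: hERG-expressing U2OS cells given a thallium stimulus after FluxOR II dye loading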
# Voltage-gated inwardly rectifying potassium channel KCNH2 (Homo sapiens), sequence (Q12809 whole entry, looked up): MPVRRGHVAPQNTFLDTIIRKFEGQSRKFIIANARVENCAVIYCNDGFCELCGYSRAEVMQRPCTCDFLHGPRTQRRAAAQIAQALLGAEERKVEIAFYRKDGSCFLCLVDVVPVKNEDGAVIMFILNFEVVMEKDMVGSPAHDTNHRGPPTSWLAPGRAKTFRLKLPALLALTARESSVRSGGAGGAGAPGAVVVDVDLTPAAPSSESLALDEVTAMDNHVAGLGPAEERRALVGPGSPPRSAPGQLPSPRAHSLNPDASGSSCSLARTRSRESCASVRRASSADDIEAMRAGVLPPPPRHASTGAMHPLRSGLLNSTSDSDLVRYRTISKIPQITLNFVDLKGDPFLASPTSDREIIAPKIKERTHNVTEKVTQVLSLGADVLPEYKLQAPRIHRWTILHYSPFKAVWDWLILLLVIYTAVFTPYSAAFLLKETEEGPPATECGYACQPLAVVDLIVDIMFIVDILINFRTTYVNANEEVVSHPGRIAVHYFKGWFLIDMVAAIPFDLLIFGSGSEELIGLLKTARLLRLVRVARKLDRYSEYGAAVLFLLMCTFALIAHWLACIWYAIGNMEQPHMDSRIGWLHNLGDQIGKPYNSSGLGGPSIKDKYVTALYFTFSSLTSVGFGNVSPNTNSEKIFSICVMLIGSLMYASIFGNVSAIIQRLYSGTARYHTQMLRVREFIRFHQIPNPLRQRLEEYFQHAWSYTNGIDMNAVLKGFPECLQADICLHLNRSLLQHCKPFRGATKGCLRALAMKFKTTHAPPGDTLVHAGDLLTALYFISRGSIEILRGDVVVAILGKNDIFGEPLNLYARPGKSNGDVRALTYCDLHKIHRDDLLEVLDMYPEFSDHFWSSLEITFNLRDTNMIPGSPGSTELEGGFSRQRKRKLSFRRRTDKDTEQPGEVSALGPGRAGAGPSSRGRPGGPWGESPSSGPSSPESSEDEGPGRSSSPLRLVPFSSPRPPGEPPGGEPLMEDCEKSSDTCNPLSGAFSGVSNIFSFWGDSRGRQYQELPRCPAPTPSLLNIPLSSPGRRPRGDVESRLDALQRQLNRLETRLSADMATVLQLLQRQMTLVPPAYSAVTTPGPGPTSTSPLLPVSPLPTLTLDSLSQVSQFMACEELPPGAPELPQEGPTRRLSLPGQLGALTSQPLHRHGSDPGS
# In short: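 Measured: Tl+ flux via fluorescence (480/540 nm) in hERG-expressing U2OS cells after 1 h dye loading at room temperature.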
# Further: nearly all actives have a fitted effect of over 50% in size.
# Potency means the concentration at half of the fitted maximal effect.
structure (smiles),measurement,setting,value
C=CCCC(=O)/C=C/C1C(C)=CCCC1(C)C (configuration not stated),Potency,[1],inactive
same,Potency,[2],17.8 µM (active)
Sc1nc2ccccc2s1,Potency,[3],inactive
same,Potency,[2],inactive
C=CC(=O)Nc1cc2c(Nc3ccc(F)c(Cl)c3)ncnc2cc1OCCCN1CCOCC1,Potency,[1],inactive
same,Potency,[3],inactive
same,Potency,[2],12.3 µM (active)
Oc1c(I)cc(Cl)c2cccnc12,Potency,[3],inactive
O=C(O)Cc1ccccc1Nc1c(Cl)cccc1Cl,Potency,[3],inactive
same,Potency,[2],inactive
O=C1C(c2[nH]c3ccc(S(=O)(=O)O)cc3c2O)=Nc2ccc(S(=O)(=O)O)cc21,Potency,[3],inactive
same,Potency,[2],inactive
CC(C(=O)O)c1ccc2c(c1)[nH]c1ccc(Cl)cc12 (configuration not stated),Potency,[3],inactive
same,Potency,[2],inactive
C=Cc1ccccc1C=C,Potency,[3],inactive
same,Potency,[2],inactive
O=C(O)CN(CCN(CC(=O)O)CC(=O)O)CC(=O)O,"activity change, negative = inhibition",[3],-1.4% [at 2.72 µM]
OCCN1CCN(CCCN2c3ccccc3Sc3ccc(C(F)(F)F)cc32)CC1,Potency,[3],3.38 µM (active)
CC(C)CCCCCOC(=O)CCS,Potency,[1],39.9 µM (active)
same,Potency,[3],inactive
same,Potency,[2],inactive
COCCOc1cc2cc(C(=O)NC3CCN(C(C)C)CC3)n(CC(=O)Nc3ccc(Cl)cn3)c2cn1,Potency,[3],inactive
Cc1cc(C(C)(C)C)c(O)c(C)c1Cn1c(=O)n(Cc2c(C)cc(C(C)(C)C)c(O)c2C)c(=O)n(Cc2c(C)cc(C(C)(C)C)c(O)c2C)c1=O,Potency,[1],31.7 µM (active)
same,Potency,[3],inactive
O=[N+]([O-])c1ccc(F)c(Cl)c1,Potency,[3],inactive
same,Potency,[2],inactive
FC(F)(F)c1cccc(Cl)c1,Potency,[1],inactive
same,Potency,[3],inactive
same,Potency,[2],inactive
O=S(=O)(O)c1ccccc1/C=C/c1ccc(-c2ccc(/C=C/c3ccccc3S(=O)(=O)O)cc2)cc1,Potency,[1],inactive
same,Potency,[3],inactive
CNc1ccc([N+](=O)[O-])cc1,Potency,[3],inactive
same,Potency,[2],inactive
CC(C)(C)CC(C)(C)c1ccc(Nc2ccc(C(C)(C)CC(C)(C)C)cc2)cc1,"activity change, negative = inhibition",[3],0.578% [at 6.97 µM]
same,"activity change, negative = inhibition",[2],-20% [at 10.5 µM]
Cc1ccc(C(C)C)cc2c(C)ccc1-2,Potency,[3],inactive
O=C1NC(=O)[C@@H]2CC=CC[C@H]12,Potency,[3],inactive
C=CCn1c(=O)n(CC=C)c(=O)n(CC=C)c1=O,Potency,[1],31.6 µM (active)
same,Potency,[3],inactive
CC(C)(c1cc(Br)c(OCC(Br)CBr)c(Br)c1)c1cc(Br)c(OCC(Br)CBr)c(Br)c1 (configuration not stated),Potency,[3],inactive
C1CCC(SSC2CCCCC2)CC1,Potency,[1],25.2 µM (active)
same,Potency,[3],inactive
same,Potency,[2],inactive
Cc1cc(=O)oc2cc(O)cc(O)c12,Potency,[3],inactive
same,Potency,[2],20.1 µM (active)
OC1CCC(C2CCCCC2)CC1 (configuration not stated),Potency,[1],35.6 µM (active)
same,Potency,[3],inactive
same,Potency,[2],inactive
CCC(=O)C(=O)CC,Potency,[1],inactive
same,Potency,[3],inactive
same,Potency,[2],5.88 µM (active)
CCC(CC)C(C)CCOC(C)=O (configuration not stated),Potency,[3],inactive
same,Potency,[2],inactive
CCC(C)[O-].CCC(C)[O-].CCOC(=O)/C=C(/C)[O-].[Al+3],Potency,[3],inactive
COc1cccc2c1C(=O)c1c(O)c3c(c(O)c1C2=O)C[C@@](O)(C(C)=O)C[C@@H]3O[C@H]1C[C@H](N)[C@H](O)[C@H](C)O1,Potency,[3],inactive
O=C(Oc1ccccc1)Oc1ccccc1,Potency,[1],35.4 µM (active)
same,Potency,[3],inactive
same,Potency,[2],inactive
C=C(C)C(=O)OCCCCCCCCCC,Potency,[3],inactive
same,Potency,[2],inactive
CCN(CC)C(=O)c1cc(S(=O)(=O)Cc2ccccc2)c(N2CCC(c3ccccc3)CC2)cc1N(CC)CCN(C)C,Potency,[1],inactive
same,Potency,[3],1.72 µM (active)
same,Potency,[2],0.125 µM (active)
CCCC(=O)OC(C)(C)Cc1ccccc1,Potency,[3],inactive
CCCCCCCCCCOC(=O)c1ccccc1C(=O)OCCCCCCCC,Potency,[1],inactive
same,Potency,[3],inactive
Oc1cc(Cl)cc(Cl)c1Cl,Potency,[1],16.3 µM (active)
same,Potency,[3],inactive
same,Potency,[2],inactive
CC(C)(C)c1ccc(C(O)CCCN2CCC(C(O)(c3ccccc3)c3ccccc3)CC2)cc1 (configuration not stated),Potency,[2],inactive
O=C(O)O,"activity change, negative = inhibition",[3],0.334% [at 6.97 µM]
same,"activity change, negative = inhibition",[2],0.224% [at 10.5 µM]
